Screening results as filed in PubChem BioAssay.
Tb PYK inh = blocks Trypanosoma brucei pyruvate kinase | Q57TT1 | TbPYK enzyme, Kinase-Glo Plus ATP luminescence, 45 min | Potency, µM (doses to about 76.8 µM), inactives show at the top dose activity, negative = inhibition, hits mostly inhibitors | 410,000 compounds, 0.12% hits | AID 624173; also: potency is read from the fitted curve at half-maximal effect; % is scaled to controls: 0 for no effect and ±100 for the full control effect; nearly all actives have a fitted effect of over 50% in size
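Luminescent Kinase-Glo Plus end-point after 45 min room-temperature reaction of T. brucei pyruvate kinase started with 130 uM ADP (final). Buffer TEA 50 mM pH 7.2 with KCl, MgCl2, BSA, Tween-20; titration-based qHTS with fitted concentration-effect curves.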
HCMV inh = inhibitors of human cytomegalovirus; HFF cells, HCMV-luciferase reporter, 72 h; stronger effect = lower value; activity change, negative = inhibition, % at 57.5 µM; 410,000 compounds, 4.5% hits; AID 1259415; in the data active = activity change below about -60%; inconclusive = no clear call, values can overlap the other calls; inactive = above about -39%; also: % is scaled to controls: 0 for no effect and ±100 for the full control effect
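Two compound doses tested in HFFs infected with HCMV-luciferase, MOI 1 PFU/cell, 72 h at 37C. Lysate luminescence read with OneGlo; data normalized against buffer-only and 10uM Salinomycin inhibitor controls.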
Vaccinia Venus = vaccinia inhibition (Venus reporter) | Vaccinia virus Venus reporter expression, fluorescence | Potency, µM (top dose mostly 36.5 µM), without a hit: at the highest dose activity change, negative = inhibition, usual class: inhibitors | 330,000 compounds, 0.46% hits | AID 720580; calls by dose curve; tested in A549 cells; also: potency is read from the fitted curve at half-maximal effect; % is scaled to controls: 0 for no effect and ±100 for the full control effect; nearly all actives have a fitted effect of over 30% in size
LmPK inh = blocks Leishmania mexicana pyruvate kinase activity; 290,000 compounds, 0.37% hits; purified LmPK, Kinase-Glo ATP luminescence, 1 h; Potency, µM (highest dose often 57.5 µM), for inactives: top-dose activity change, negative = inhibition, usual class: inhibitors; Q27686; AID 1721; also: potency is read from the fitted curve at half-maximal effect; % is scaled to controls: 0 for no effect and ±100 for the full control effect
Target sequence (Q27686 whole entry, looked up): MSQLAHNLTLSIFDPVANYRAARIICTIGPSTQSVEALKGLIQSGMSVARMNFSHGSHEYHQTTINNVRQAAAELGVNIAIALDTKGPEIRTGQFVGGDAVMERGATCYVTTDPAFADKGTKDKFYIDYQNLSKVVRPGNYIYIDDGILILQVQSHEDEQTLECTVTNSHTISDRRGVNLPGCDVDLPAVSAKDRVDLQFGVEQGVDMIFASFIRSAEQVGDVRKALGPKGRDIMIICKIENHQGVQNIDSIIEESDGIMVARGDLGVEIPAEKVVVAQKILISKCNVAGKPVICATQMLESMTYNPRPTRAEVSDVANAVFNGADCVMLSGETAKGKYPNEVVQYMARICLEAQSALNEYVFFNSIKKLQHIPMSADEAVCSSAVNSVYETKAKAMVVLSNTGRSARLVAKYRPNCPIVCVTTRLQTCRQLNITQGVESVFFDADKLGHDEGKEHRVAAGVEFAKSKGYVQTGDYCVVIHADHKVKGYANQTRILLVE
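Screened at intermediate enzyme activity to detect both inhibitors and activators: LmPK at 0.1 nM, with a 0.5 nM enzyme column as activation reference. PEP 0.5 mM, ADP 0.1 mM; ATP detected by luminescence after 1 h.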
VACV mCherry inh = inhibitors of vaccinia virus infection (mCherry reporter signal). Vaccinia virus mCherry reporter infection, fluorescence. Potency, µM (doses to about 36.5 µM), without a hit: at the top dose activity change, negative = inhibition, usual class: inhibitors. 310,000 compounds, 0.63% hits; calls by dose curve; tested in A549 cells; also: potency is read from the fitted curve at half-maximal effect; % is scaled to controls: 0 for no effect and ±100 for the full control effect; nearly all actives have a fitted effect of over 35% in size
LmPK inh confirm = Blocks LmPK activity, confirmation assay. purified LmPK, Kinase-Glo ATP luminescence, 1 h. 150 compounds, 40% hits. shares compounds with LmPK inh. Potency, µM (doses to about 57.5 µM), inactives show top-dose activity change, negative = inhibition, usual class: inhibitors;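 active = compounds giving a full or partial concentration-response curve, as inhibitors or activators; inconclusive = weak, top-dose-only or unclear curve responses; inactive = no response at any tested dose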
Numbers without * were called inactive; i = inactive; ? = inconclusive; . = not tested or not shown; [ ] = remark or other dose. Sampled rows, rich in hits. Any-hit rate of the full collection: about 5%. Unless noted, calls follow the shape of the dose curve; as a rule, active = well fitted curve in the direction sought with a large enough effect; inconclusive = small, poorly fitted or top-dose-only effect, or another doubt; inactive = no such curve, though single readings can be large; an effect the other way counts as inactive or inconclusive.

SMILES	Tb PYK inh	HCMV inh	Vaccinia Venus	LmPK inh	VACV mCherry inh	LmPK inh confirm
N#Cc1nc(N2CCCCC2)nc(N(c2ccccc2)c2ccccc2)n1	.	.	-11.7%	.	0.8%	.
O=C(Cn1c(=O)c2sccc2n(Cc2cccc([N+](=O)[O-])c2)c1=O)NCCc1ccccc1	-16.1%	-1.3	0.0%	-0.5%	i	.
CCn1c(-c2ccc(S(=O)(=O)N3CCOCC3)cc2)csc1=Nc1ccc(C)c(Cl)c1	2.6%	2.7	-22.6%	.	-1.0%	.
CCC(C)[C@H]1CNCCN1CCCc1cc(OC)c(OC)c(OC)c1 (stereo partly specified)	4.8%	-0.8	3.3%	.	i	.
c1ccc2nc(-c3nc4ccccc4[nH]3)ccc2c1	?	42.1	-18.6%	4.47µM*	-8.8%[1.46 µM]	9.19µM*
S=c1sc2c(Cl)ncnc2n1-c1ccccc1	1.8%	23.6	.	-2.7%	.	.
O=c1c2ccccc2cnn1-c1nc2ccccc2[nH]1	12.6µM*	-92.1*	.	2.24µM*	.	3.26µM*
CCCNC(=O)C1(C)CCCN(Cc2cccc3ccccc23)C1 (stereo unspecified)	-2.8%	-18.0	-5.6%	.	i	.
Cc1cc(C)c2cc(C#N)c(NCCOC(=O)c3ccccc3C)nc2c1	4.0%	52.8	19.1%	0.0%	5.1%	2.4%
CC12CCC(c3c1nc1ccccc1[n+]3[O-])C2(C)C (stereo unspecified)	-18.2%	12.2	-7.2%	-3.6%	i	.
CC(=O)Nc1ccc(C(=O)NNC(=O)CCc2ccccc2)cc1	-6.8%	105.9	-7.0%	-3.5%	i	3.9%
CC(=O)Nc1ccc(NC(=O)CN(c2ccc([N+](=O)[O-])cc2)S(=O)(=O)c2ccccc2)cc1	5.1%	?	-9.9%	-0.8%	-10.2%	.
COc1ccc(OC)c2[nH]c(=O)c(CCNS(=O)(=O)c3ccc(C)cc3)cc12	3.2%	-33.6	-12.7%	1.5%	-1.1%	5.1%
Cc1nnc(N2CCC(C(=O)NCCc3ccccc3)CC2)c2nn(-c3ccccc3)c(C)c12	6.5%[15.4 µM]	0.0	0.6%	.	-14.9%	.
Cc1ccc(C(=O)N2c3ccccc3CC2C)o1 (stereo unspecified)	-19.4%	58.1	-19.9%	6.31µM*	-19.0%	?
Cc1cccc(C)c1NC(=O)C(c1cccc([N+](=O)[O-])c1)N(C)C(=O)c1ccccn1 (stereo unspecified)	-6.6%	29.8	-8.8%	4.5%	-10.7%	.
O=C(CSc1nc2scc(-c3ccccc3)c2c(=O)[nH]1)NCCc1ccccc1	-0.9%	-14.6	-10.9%	-2.9%	i	.
COCCCC1CCN(C(=O)C2CCC(=O)N(CCc3cccc(F)c3)C2)CC1 (stereo unspecified)	-0.1%	26.5	-5.5%	-4.1%	-9.2%	.
Cc1ccc(-c2nnc(N(C)C(=O)c3cccnc3)s2)cc1	-2.6%	43.9	-24.0%	-1.0%	-26.1%	-5.4%
O=C(Nc1cccc(O)c1)C(=O)Nc1ccccn1	?	41.2	-14.3%	7.94µM*	?	20.6µM*
COc1ccc(Nc2oc(-c3ccco3)nc2S(=O)(=O)c2ccc(F)cc2)cc1	2.9%	?	.	0.3%	.	.
Cc1c(-c2ccccc2)n(O)[n+]([O-])c1-c1ccccc1	0.9%	18.5	-11.2%	.	i	.
Cc1ccc(Oc2ccccc2/C=C2\SC(=O)N(C)C2=O)cc1	-1.8%	-17.2	.	-4.5%	.	-4.1%
CC(=O)c1cc(C#N)c(Oc2ccc(F)cc2)nc1C	-2.9%	-3.5	-20.9%	3.8%	.	4.3%
Cn1c(-c2ccc(Br)cc2)cnc1NCc1cccnc1	4.9%	9.2	?	-2.9%	-10.5%	3.9%
SMILES	Tb PYK inh	HCMV inh	Vaccinia Venus	LmPK inh	VACV mCherry inh	LmPK inh confirm
Cc1ccc(-c2nc(-c3ccccc3)no2)cc1	1.5%	15.2	-6.1%	?	-16.6%	.
CCOC(=O)C1CCN(C(=O)c2cccc(N3C(=O)NC4CC3(C)Oc3ccc(C)cc34)c2)CC1 (stereo unspecified)	-3.4%	-24.3	-10.8%	-12.1%	-20.5%	.
Cc1ccc(C(=O)NNC(=O)CSc2nnc(-c3ccncc3)n2-c2ccc(C)cc2)cc1	.	-1.2	.	-23.3%	.	3.5%
CN1CCc2cccc3c2C1Cc1ccc(O)c(O)c1-3 (stereo unspecified)	-3.0%	20.6	-14.0%	3.16µM*	-14.2%	0.8%
Cn1cc(CN(Cc2ccccc2)C[C@@H]2CCC(=O)N2)c(-c2ccccc2F)n1	-2.1%	-7.5	-8.8%	-1.1%	i	6.5%
Cc1cc(O)c(-c2cc(O)c(C)cc2O)cc1O	?	33.3	.	0.708µM*	.	?
COc1ccc(OC)c(-n2c(-c3cccc(S(=O)(=O)N(C)C)c3)n[nH]c2=S)c1	-29.4%	5.0	-14.7%	?	i	.
NS(=O)(=O)c1ccc(NC(=O)Nc2ccc(S(N)(=O)=O)cc2)cc1	4.7%	49.8	-29.6%[7.34 µM]	-3.8%	-1.8%[7.34 µM]	.
CC(Sc1nccn1C)C(=O)c1ccc(Br)cc1 (stereo unspecified)	1.4%	-35.3	2.6%	-3.9%	-0.6%	.
COc1ccc(-c2cc3nc(C)cc(-c4ccc(OC)cc4)n3n2)cc1	-1.8%	19.7	.	5.7%	.	.
CC(C)(C)C(=O)Cn1ncc(N2CCCC2)c(Br)c1=O	-2.5%	67.4	2.3%	1.8%	.	.
COCCCNC(=O)c1ccc2c(c1)nc1n2CCCCC1	2.3%	84.1	-11.7%	.	i	.
Cc1ccc(NS(=O)(=O)c2ccc3c(c2)CC(=O)N3)c(C)c1	1.1%	-32.7	0.5%	4.2%	-21.1%	.
O=C(COC(=O)CCC(=O)c1ccc(F)cc1)Nc1ccc(F)cc1F	0.4%	-26.3	-5.2%	2.24µM*	8.8%	-8.2%
COc1cccc(Cn2nnc(C(=O)Nc3cc(C)ccc3C)c2N)c1	-3.3%	?	-14.0%	.	-16.9%	.
COc1ccc(-c2cc3nc(C)cc(N)n3n2)cc1	22.4µM*	152.7	-14.3%	3.55µM*	-8.2%	5.8µM*
CN(Cc1ccon1)Cc1cn(C)nc1-c1cccc(Cl)c1	2.7%	-17.6	-0.6%	12.6µM*	-8.8%	-6.9%
CCN(Cc1ccncc1)Cc1cn(C)nc1-c1ccc(Oc2ccccc2)cc1	4.5%	-23.0	.	1.7%	.	-2.2%
Nc1ccccc1Nc1cc(-c2cccc(Cl)c2)nn1-c1ccccc1	-7.6%	11.8	-6.4%	0.7%	-25.9%	.
CC(=O)Nc1ccc(Br)c(Cl)c1	-0.6%	2.3	-12.5%	-1.7%	-9.3%	.
O=C(/C=C/c1ccc(O)cc1)c1ccccc1O	.	.	-6.5%	.	-19.1%	.
Nc1ncnc2c1ncn2C1OC(COP(=O)(O)O)C(O)C1O (stereo unspecified)	-23.5%	101.4	-4.1%	15.8µM*	-12.0%	5.8µM*
Nc1ncnc2c1ncn2[C@@H]1O[C@H](COP(=O)(O)O)[C@@H](O)[C@H]1O	?	45.4	-6.5%	10µM*	i	6.51µM*
COC(=O)C1=C(C)NC2=C(C(=O)C(C(=O)OC)C(c3ccc(OC)cc3)C2)C1c1ccccn1 (stereo unspecified)	6.7%	-12.9	7.2%	1.6%	0.4%	12.6%
O=C(c1ccccc1)n1c(=S)nc2ccccn21	?	13.7	3.3%	4.47µM*	-6.6%	18.3µM*
CCc1n[nH]c(=S)n1/N=C/c1ccc2c(c1)OCO2	?	13.4	.	-14.1%	.	-0.9%
